“And” between values parts separate entries of the source, which are not always exact repeats. Equal values may be shown once. Inconclusive results are not listed. The source made the active and inactive calls. Calls come from the whole dose curve; as a rule, active = well fitted inhibition curve with a large enough effect in the main read-out, with a control signal flat; inconclusive = small, poorly fitted or top-dose-only effect, or a change in a side signal; inactive = flat fitted curve, though single readings scatter.
Molecular target: Neuropeptide S receptor (Homo sapiens) (UniProt Q6W5P4)
Assay: Confirmation Concentration-Response Assay for Antagonists of the Neuropeptide S Receptor: cAMP Signal Transduction;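 for activity change, negative = inhibition: 0% = DMSO with NPS and full inhibition = wells lacking NPS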
Settings: CHO-NPSR cells, cAMP TR-FRET, antagonist mode; series mostly up to 22.3 µM; activity change, negative = inhibition: at the top concentration
From the text: NIH Chemical Genomics Center [NCGC] NIH Molecular Libraries Probe Production centers Network [MLPCN] MLPCN Grant: X01-DA026210-01 Assay Submitter (PI): Heilig, Markus Alexander NCGC Assay Overview: Neuropeptide S receptor (NPSR), previously known as GPR154, is a recently de-orphanized G protein coupled receptor. Its endogenous ligand is the 20 amino acids peptide Neuropeptide S (NPS). […] NPS and its receptor are found in various tissues. Specifically they are highly expressed in brain areas that have been implicated in modulation of arousal, stress and anxiety. Central administration of NPS in mice produces an unusual profile of activity by inducing wakefulness and arousal, while at the same time suppressing anxiety. Therefore, NPSR may represent a novel drug target for the treatment of sleep and anxiety disorders. To identify NPSR antagonists, we developed a cell-based cAMP assay. NPS can stimulate the production of cAMP in Chinese hamster ovary cells stably expressing NPS receptor. This change in intracellular cAMP level can be detected by a homogeneous LANCE cAMP assay based on the TR-FRET (time resolved fluorescence resonance energy transfer) between a europium-labeled cAMP tracer complex and a cAMP-specific antibody labeled with Alexa Fluor 647. The europium-labeled cAMP tracer complex is formed by the tight interaction between Biotin-cAMP (b-cAMP) and streptavidin labeled with Europium-W8044 chelate (Eu-SA). Light pulse at 320 nm excites the europium of the cAMP tracer and the energy emitted is transferred to the Alexa molecule bound to the cAMP antibody, generating a TR-FRET signal at 665 nm. Residual energy from the europium will produce a light at 620 nm. The native unlabeled cAMP from cell lysates competes with the europium-cAMP tracer for antibody binding and reversely reduces the emission signal of Alexa by interrupting FRET between the two labeled molecules. Both emission signals from the FRET donor (620 nm) and the acceptor (665 nm) can be detected by a plate reader in the TRF mode. Expression of result in fluorescence ratio (665 nm/620 nm) helps to normalize differences due to cell density and reagent dispensing. This assay was successfully optimized to a 1536-well plate format. Select compounds from the primary screen (AID 1461) were chosen for confirmation based on potency, efficacy, SAR, and activity across other assays in PubChem and at NCGC. Other compounds are analogs of active compounds from the primary sceen.
NCGC Assay Protocol Summary: A Chinese hamster ovary (CHO) cell line stably expressing the NPS receptor (CHO-NPSR) was obtained from Dr. Heilig lab at NIAAA and maintained in F-12 Kaighn's media (Invitrogen, Carlsbad, CA, 21127) supplemented with 10 % FBS, 100 units/ml penicillin, 100 ug/ml streptomycin and 250 ug/ml geneticin at 37C, 5% CO2 in a humidified atmosphere. Before the assay, aliquots of cells were frozen and stored at -135C. The assay was performed in 1536-well format. Data are reported for both the ratio of the two emission wavelengths, and also for the component 'donor' channel, Em2=620. […] IC50 values were determined from concentration-response data modeled with the standard Hill equation. NPS 1536-well assay protocol: (1) Fresh or frozen CHO-NPSR cells were suspended in F-12 Kaighn's media supplemented with 10 % FBS, 100 units/ml penicillin and 100 ug/ml streptomycin. Cells were plated at 4 ul/well (1200 cells) to white, tissue culture treated 1536-well plates, and then cultured at 37C, 5 % CO2 for 16 to 30 hours. (2) Add 23 nl/well of compound in DMSO solution. The final titration for each compound was between 0.6 nM and 46 uM. (3) Add 1 ul of stimulation reagent (1X HBSS buffer, 5 mM HEPES, 0.1% BSA, 500 uM RO-201724 (Sigma-Aldrich, B8279), 1.5% Alexa 647-labeled anti-cAMP antibody (from Perkin Elmer), 100 nM NPS) (4) Incubation at 37C, 5 % CO2 for 60 min. (5) Add 1 ul/well detection reagent. […]
Potency is the fitted concentration of half-maximal effect.

Sequence of Neuropeptide S receptor (Homo sapiens) (Q6W5P4 whole entry, looked up): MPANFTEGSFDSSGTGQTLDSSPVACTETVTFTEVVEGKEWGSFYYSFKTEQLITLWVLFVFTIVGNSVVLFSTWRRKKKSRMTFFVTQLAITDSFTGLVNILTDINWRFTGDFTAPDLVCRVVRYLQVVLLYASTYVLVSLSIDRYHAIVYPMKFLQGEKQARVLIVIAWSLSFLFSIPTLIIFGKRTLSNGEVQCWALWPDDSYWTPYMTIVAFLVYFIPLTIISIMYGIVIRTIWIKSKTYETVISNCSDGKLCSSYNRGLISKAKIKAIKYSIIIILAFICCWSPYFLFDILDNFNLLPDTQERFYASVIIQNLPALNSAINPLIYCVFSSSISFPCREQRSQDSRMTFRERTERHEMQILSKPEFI

Row | Structure (SMILES) | Potency | activity change, negative = inhibition
1 | CC(=O)c1sc(N/N=C\c2ccccc2O)nc1C | 7.08 µM (active) | 
2 | CC(C)Cc1nc(N2CCN(C(=O)c3ccccc3)CC2)c(C#N)c2c1CCC2 |  | -10.7% (inactive)
3 | Cc1cc(OCC(=O)c2ccc(Br)cc2)ccc1N1C(=O)CCC1=O |  | -12.9% (inactive)
4 | COc1cccc(C2c3c(ncn(-c4ccccc4)c3=N)Oc3ccc4ccccc4c32)c1OC (stereo not given) | 4.47 µM (active) | 
5 | COc1cc(/C=C2\SC(c3ccc(C)cc3)=NC2=O)cc(OC)c1O | 10 µM (active) | 
6 | S=C(Nc1ccccn1)c1ccccn1 |  | 1.64% (inactive)
7 | Cc1cccnc1NC(=O)c1c(O)c2cccc3c2n(c1=O)CCC3 |  | -5.87% (inactive)
8 | CN(C)C(=O)Oc1cccc([N+](C)(C)C)c1 |  | -5.44% (inactive)
9 | O=C(CCc1ccccc1)Nc1ncnc2c1C(c1ccccc1)c1c(ccc3ccccc13)O2 (stereo not given) | 3.55 µM (active) | 
10 | CCN(CC)S(=O)(=O)c1ccc2c(c1)nc(SC(C)C(N)=O)n2-c1ccc(OC)cc1 (stereo not given) |  | -17.6% (inactive)
11 | CCOC(=O)CCCC(=O)Nc1ncnc2c1C(c1ccccc1)c1c(ccc3ccccc13)O2 (stereo not given) | 2 µM (active) | 
12 | Cc1ccc(-n2ncc3c(NCc4ccc5c(c4)OCO5)ncnc32)c(C)c1 |  | -21.2% (inactive)
13 | CCOc1ccc(-n2c(=S)sc3c(=O)[nH]c(SCC(=O)C(C)(C)C)nc32)cc1 | 7.08 µM (active) | 
14 | COc1ccc(NC(=O)/C(Cl)=C(/Cl)S(=O)Cc2ccc(C)cc2)cn1 (stereo not given) | 2.24 µM (active) | 
15 | CC1(C)O[C@@H]2C[C@H]3[C@@H]4C[C@H](F)C5=CC(=O)CC[C@]5(C)[C@H]4[C@@H](O)C[C@]3(C)[C@]2(C(=O)CO)O1 |  | -6.23% (inactive)
16 | COc1cccc(C2c3c(ncn(-c4ccccc4)c3=N)Oc3ccc4ccccc4c32)c1 (stereo not given) | 2 µM (active) and 1.58 µM (active) | 
17 | O=C(O)C1CCN(c2nc(-c3ccccc3)nc3c2oc2ccccc23)CC1 |  | -13.7% (inactive)
18 | CCOc1ccc(N2C(=O)CC(NCCc3ccncc3)C2=O)cc1 (stereo not given) |  | 15% (inactive)
19 | COc1ccc(/C=C2\CCCC3C2=NN(C(=O)c2ccco2)C3c2ccc(OC)c(OC)c2)cc1OC (stereo not given) | inactive | 
20 | Cc1cc(C)n(-c2nc(NC(C)C)nc(NC(C)C)n2)n1 |  | -3.58% (inactive)

Row | Structure (SMILES) | Potency | activity change, negative = inhibition
21 | O=C(Nc1nccs1)C1CCCN1S(=O)(=O)c1ccc(Cl)cc1 (stereo not given) |  | 1.4% (inactive)
22 | O=S1(=O)Nc2c(ccc3cccnc23)-c2ccccc21 | 4.47 µM (active) | 
23 | O=C1Nc2ccc(S(=O)(=O)N3CCCC3C(=O)O)c3cccc1c23 (stereo not given) |  | -13.2% (inactive)
24 | Nc1ccc(-c2nc3c(Cl)cc(N)cc3[nH]2)cc1 |  | -9.8% (inactive)
25 | N=c1c2c(ncn1-c1ccccc1)Oc1ccc3ccccc3c1C2c1ccc2c(c1)OCCO2 (stereo not given) | 1.41 µM (active) | 
26 | COc1ccc(CCNC(=O)CC(c2ccccc2)c2cccc(C)c2O)cc1OC (stereo not given) |  | -8.59% (inactive)
27 | O=C(Cc1ccccc1)Nc1ncnc2c1C(c1ccccc1)c1c(ccc3ccccc13)O2 (stereo not given) | 1.58 µM (active) | 
28 | O=C(c1ccccc1)N(C(=O)c1ccccc1)c1ncnc2c1C(c1ccccc1)c1c(ccc3ccccc13)O2 (stereo not given) | 3.16 µM (active) | 
29 | C(=N\Nc1nc(-c2ccccn2)nc2ccccc12)/c1ccccc1 |  | -13% (inactive)
30 | O=[N+]([O-])c1cc2c(cc1/C=N/n1c(-c3ccccc3)n[nH]c1=S)OCO2 |  | -1.53% (inactive)
31 | O=C(Nc1ncnc2c1C(c1ccccc1)c1c(ccc3ccccc13)O2)c1ccccc1 (stereo not given) | 6.31 µM (active) | 
32 | CN(C)C(=S)N=Nc1[nH]c2ccccc2c1O | 10 µM (active) | 
33 | Cc1ccc(NC(=S)NNC(C)(C)C)cc1 |  | -2.61% (inactive)
34 | COc1cccc(C2c3c(ncn(CCCN4CCOCC4)c3=N)Oc3ccc4ccccc4c32)c1 (stereo not given) | 14.1 µM (active) | 
35 | Cc1nc(NC(=S)Nc2ccccc2)sc1C |  | -7.56% (inactive)
36 | c1ccc(-c2ccc(-c3nc(-c4cccnc4)no3)cc2)cc1 |  | -15.5% (inactive)
37 | CN(C)S(=O)(=O)Nc1ccccc1C(N)=O |  | -5.22% (inactive)
38 | CCCCNS(=O)(=O)c1ccc2nc(-c3cccnc3)cc(C(=O)NC(C)CC)c2c1 (stereo not given) |  | -6.53% (inactive)
39 | COc1ccc(N(CC(=O)Nc2cccc(SC)c2)S(C)(=O)=O)cc1Cl |  | -14.4% (inactive)
40 | COc1ccc(/C=N/n2cncn2)cc1Cn1cc([N+](=O)[O-])cn1 |  | 0.869% (inactive)

Reference: PubChem BioAssay AID1491 (National Center for Advancing Translational Sciences (NCATS), 2009)
